Reference: PubChem BioAssay AID588811 (Broad Institute, 2011)
Measured potencies and affinities stand elsewhere.

Target: Dual specificity protein kinase CLK1 (Homo sapiens) (UniProt P49759)
Assay: inhibition of human CLK1 activity – biochemical, cherry-picked samples, selectivity assay for Dyrk1A inhibitor project, dose response (AID 588811)
Settings: recombinant CLK1, ADP-Glo luminescence, 2 h; series mostly up to 12 µM; activity change, negative = inhibition: at the top concentration;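 active = compounds lowering signal whose fitted half-maximal concentration is at most twice the top tested dose; inconclusive = flat curve with 30 to 70% inhibition, or poor fit; inactive = the rest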

Chain of Dual specificity protein kinase CLK1 (Homo sapiens) (P49759 whole entry, looked up): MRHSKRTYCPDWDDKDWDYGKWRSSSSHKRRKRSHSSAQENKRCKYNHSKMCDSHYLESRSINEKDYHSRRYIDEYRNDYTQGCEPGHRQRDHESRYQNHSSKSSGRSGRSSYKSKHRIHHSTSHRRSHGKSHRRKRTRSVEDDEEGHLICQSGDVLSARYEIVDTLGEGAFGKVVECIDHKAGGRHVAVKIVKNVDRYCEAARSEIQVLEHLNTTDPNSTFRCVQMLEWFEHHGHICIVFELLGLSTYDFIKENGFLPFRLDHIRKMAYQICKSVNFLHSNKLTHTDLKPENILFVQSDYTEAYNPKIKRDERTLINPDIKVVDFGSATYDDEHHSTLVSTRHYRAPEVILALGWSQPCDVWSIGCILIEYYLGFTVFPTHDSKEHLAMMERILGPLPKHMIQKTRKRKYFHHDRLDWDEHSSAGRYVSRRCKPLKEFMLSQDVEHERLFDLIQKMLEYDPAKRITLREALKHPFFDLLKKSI

Activity change, negative = inhibition, inactive:
Clc1ccccc1-c1ccc2ncnc(NCc3ccc4c(c3)OCO4)c2c1 -3.63%
Clc1ccc(CNc2cc(-c3ccc4c(c3)OCO4)ncn2)cc1 -23.3%
Cc1ccnc(NC(=O)c2cccc(S(=O)(=O)N3CCN(c4ccccc4)CC3)c2)c1 -5.91%
COCCNC(=O)c1ccc2c(c1)nc(C)n2-c1cccc(F)c1 -16.5%
Clc1cc(Cl)cc(CNc2cc(-c3ccc4c(c3)OCO4)ncn2)c1 -20%
CCCC(=O)Nc1nc(-c2ccc3c(c2)OCCO3)cs1 -24.5%
N#Cc1c(C(F)(F)F)cc(-c2cccc(Cl)c2)[nH]c1=O -15.6%
O=C(NCc1ccco1)c1sc2ccccc2c1Cl -12.3%
Clc1ccc(CNc2nccc(-c3ccc4cn[nH]c4c3)n2)cc1Cl -19.6%
Cc1noc(NS(=O)(=O)c2ccc(NC(=O)c3oc4ccc(F)cc4c3C)cc2)c1C -34%
CC(=O)Nc1cccc(NC(=O)c2cc3ccccc3o2)c1 -17%
Fc1cccc(Nc2nc(-c3ccncc3)nc3ccccc23)c1 -43.5%
COc1cccc(-c2sc3ccccc3c2-c2ccc(OCCN3CCCC3)cc2)c1 -9.56%
Cc1c(-c2ccnc(NCc3ccc(Cl)cc3)n2)sc(=O)n1C -45%
COc1cccc(Nc2nc(NCCO)c3ccccc3n2)c1 -8.29% [at 1.35 µM]
N#CCSc1nc(Nc2ccc3c(c2)OCO3)c2ccccc2n1 -4.57%
COc1ccc2c(Cl)c(C(=O)NCc3ccco3)sc2c1 -35.8%
